Source: PubChem BioAssay AID504832 (National Center for Advancing Translational Sciences (NCATS), 2011)
The whole screen tested about 310,000 compounds, of which about 18,000 (5.8%) were called active. Roughly 22% stayed inconclusive and do not appear here. This is one part of a sample in which actives are shown more often than they occur. Calls come from the whole dose curve; as a rule, active = well fitted inhibition curve with a large enough effect; inconclusive = small, poorly fitted or top-dose-only effect, or another doubt; inactive = no such curve, though single readings can be large or run the other way.

Assay: Primary qHTS for delayed death inhibitors of the malarial parasite plastid, 48 hour incubation
Conditions: P. falciparum luciferase growth in erythrocytes; series mostly up to 28.7 µM; activity change, negative = inhibition: at the top concentration
Description: The goal of this screen is to discover new antimalarial compounds that act by inhibiting the development of the apicoplast in the malarial parasite Plasmodium falciparum. The biochemical processes that make this organelle essential for erythrocytic stage parasites are not well understood. However, antibiotics such as azithromycin and tetracycline, which target the apicoplast translational machinery, have a potent antimalarial effect.
We have developed a cell-based assay that measures parasite growth based on the expression of an integrated copy of a firefly luciferase reporter. To detect small molecules that cause this "delayed death" phenotype, erythrocytes infected with the luciferase-expressing parasites were incubated with compounds for either one or two generations, corresponding to 48 and 96 hours, respectively. Compounds that inhibit parasite growth in the second generation, but not the first, should be enriched in antimalarials that target the apicoplast. Growth inhibition is detected by a decrease in luciferase activity.
Assay Provider: David Fidock and Eric Ekland, Columbia University
Keywords: NIH Roadmap, MLPCN, MLI, MLSMR, qHTS, NCGC, qHTS, malaria, luciferase, viability
Four microliters of culture medium (RPMI 1640 with 0.5% w/v Albumax (GIBCO), 24 mM sodium bicarbonate and 10 ug/mL gentamycin) were dispensed by a Multi-drop Combi into white solid 1536-well plates (Grenier) and 23 nL compound was added by a pin tool. Four microliters of infected erythrocytes (2% hematocrit, 0.1% parasitemia final concentration) in culture medium were dispensed and the plates incubated for 48 hours at 37 C in 5% CO2. Two microliters of luciferase detection reagent was added and luminescence was detected by a ViewLux (PerkinElmer) reader.
% is set by controls: 0 for no effect and ±100 for the full control effect; potency is the fitted concentration of half-maximal effect.

Structure (SMILES) | activity change, negative = inhibition | Potency
COCCNC(=O)c1ccccc1NS(=O)(=O)c1ccc(C)c([N+](=O)[O-])c1 | -2.7% (inactive) | –
CCc1ccc(NC(=O)C(=O)NNC(=O)c2cccs2)cc1 | 74.2% (inactive) | –
Cn1ncc2c(N3CCCCC3)nc(NCCCO)nc21 | 1.55% (inactive) | –
CCOCCCn1c(SCC(=O)Nc2cc(OC)ccc2OC)nc2ccccc2c1=O | – | 5.86 µM (active)
COCCn1c(SCC(=O)Nc2cc(Cl)ccc2OC)nc2c(c1=O)SC(C)C2 (stereo not given) | – | 8.28 µM (active)
CC1CCN(C(=O)C2CCN(S(=O)(=O)N3CCC4(CC3)OCCO4)CC2)CC1 | -24.5% (inactive) | –
CCC1C(=O)NCCN1C(=O)c1ccc2nc(Cc3ccc(OC)cc3)oc2c1 (stereo not given) | -17.4% (inactive) | –
CCC(C(=O)N1CCN(S(=O)(=O)c2sc(C(=O)O)c(C)c2C(=O)O)CC1)c1ccccc1 (stereo not given) | -4.44% (inactive) | –
Cc1cccc(CN2CCC(CNC(=O)Nc3ccc(F)c(Cl)c3)CC2)c1 | – | 10.4 µM (active)
CCOC(=O)N1CCN(Cc2nnc(-c3ccccc3Cl)o2)CC1 | 0.496% (inactive) | –
Cc1ccc(S(=O)(=O)N(C)C)cc1NC(=O)C(C)OC(=O)c1ccc2ccccc2n1 (stereo not given) | 14.4% (inactive) | –
Cc1ccc(S(=O)(=O)N(CC(O)CN2CCCCC2)c2cccc([N+](=O)[O-])c2)cc1 (stereo not given) | 3.97% (inactive) | –
COCCNc1nnc(SCC(=O)NNC(=O)c2ccco2)s1 | -15% (inactive) | –
Cc1c(C)n2c(SCC(=O)N3CCCC3)nnc2[nH]c1=O | -28.1% (inactive) | –
C[n+]1ccc(C(=O)NCc2ccccc2)cc1 | 18.5% (inactive) | –
Cc1cccc(NS(=O)(=O)c2ccc([N+](=O)[O-])cc2)n1 | -2.21% (inactive) | –
Cc1cc(Cl)ccc1OCCCC(=O)Nc1cccc(-n2cnnn2)c1 | -3.27% (inactive) | –
Cc1ccc(NC(=O)c2cccc(S(=O)(=O)N3CCCc4ccccc43)c2)nc1 | – | 4.15 µM (active)
COc1ccccc1NC1=NC(c2ccc(Cl)cc2)N=C(N)N1 (stereo not given) | – | 10.4 µM (active)
C=CCOc1ccc(C(=O)Nc2ccccc2C(=O)N2CCCC2)cc1 | -4.59% (inactive) | –
O=C(NC(=S)NC1CCCCC1)c1ccc(Cl)cc1 | -16.1% (inactive) | –
COc1cccc(CN(C)CC(=O)NCc2ccccc2Cl)c1OC | -4.79% (inactive) | –
COc1ccccc1N1CCN(C(=O)c2c(-c3c(Cl)cccc3Cl)noc2C)CC1 | – | 10.4 µM (active)
Cn1c(CC(=O)Nc2ccc(F)cc2)nnc1SCC(=O)NC1CCCCC1 | 11.3% (inactive) | –
CNC(=O)c1ccsc1NC(=O)c1ccc(S(=O)(=O)N2CCOCC2)cc1 | -5.56% (inactive) | –
CC(OC(=O)c1ccccc1NCCO)C(=O)Nc1ccnn1C(C)C (stereo not given) | -26.5% (inactive) | –
COc1ccc(C)cc1N(CC(=O)N1CCCC1)S(=O)(=O)c1ccccc1 | -18.3% (inactive) | –

Structure (SMILES) | activity change, negative = inhibition | Potency
COc1ccc(C2CC(c3cccs3)=NN2C(=O)CSc2nnc(N)s2)cc1OC (stereo not given) | -32.9% (inactive) | –
COc1ccc(OC)c(NC(=O)c2sc3nc(C)cc(C)c3c2N)c1 | 2.23% (inactive) | –
CSc1nc(N)c(C#N)c(-c2ccccc2Cl)c1C#N | 3.07% (inactive) | –
O=C(c1ccccc1F)N(Cc1ccccc1)Cc1ccccc1 | -15% (inactive) | –
CC(CN1CCOCC1)c1ccccc1 (stereo not given) | -5.89% (inactive) | –
Cc1cc(C)n(CC(O)COc2ccc(C(C)(C)C)cc2)n1 (stereo not given) | -22.6% (inactive) | –
Cc1ccc(NC(=O)c2c(NC(=O)CCC(=O)O)sc3c2CCCCC3)cc1 | 42.9% (inactive) | –
CCOC(=O)C1CCCN(S(=O)(=O)c2ccc(-n3cnnn3)c(C)c2)C1 (stereo not given) | -3.15% (inactive) | –
O=C(NCCN1CCOCC1)/C(=C/c1ccc(F)cc1)NC(=O)c1ccccc1 | 15.1% (inactive) | –
COc1ccc(S(=O)(=O)N2CCOCC2)cc1NC(=O)c1ccc(OCC(C)C)c(OC)c1 | – | 9.28 µM (active)
COC(=O)Cn1c(O)c(N=NC(=O)OC)c2ccccc21 | 22.9% (inactive) | –
O=C(N/C(=C\c1ccc([N+](=O)[O-])cc1)C(=O)N1CCCCC1)c1ccco1 | 2.5% (inactive) | –
CC(C)(C)c1cc(NC(=O)NN2CCOCC2)nn1-c1c(Cl)cc(Cl)cc1Cl | – | 10.4 µM (active)
O=c1onc(-c2c(F)cccc2F)n1-c1ccccc1Cl | 4.36% [at 0.00184 µM] (inactive) | –
Brc1ccccc1/C=N/Nc1nc2ccccc2o1 | 122% (inactive) | –
COc1ccc(NC(=O)CCS(=O)(=O)c2cc3c(cc2Cl)NC(=O)CO3)cc1OC | 21.5% (inactive) | –
COc1ccc(OCc2cc(C(=O)N3CCCC3)no2)c2ccccc12 | -19.2% (inactive) | –
Cc1cnc(CN(C)C(=O)C2CCC(=O)N(CCc3cccc(F)c3)C2)[nH]1 (stereo not given) | 18.4% (inactive) | –
COc1ccccc1C(=O)N/C(=C/c1ccc2c(c1)OCO2)C(=O)Nc1cccc(C(=O)O)c1 | 26.2% (inactive) | –
CC(C)(C)C(=O)Cn1c(NCCO)nc2ccccc21 | 2.22% (inactive) | –
Cc1ccc(Oc2nc(-c3ccccn3)nc3ccccc23)cc1 | – | 1.47 µM (active)
CC1CCCN(C(=O)CN2C(=O)c3ccccc3S2(=O)=O)C1 (stereo not given) | 270% (inactive) | –
Cc1cc(C)c2nc3nc(C)cc(C)c3c(N)c2c1 | – | 2.33 µM (active)
Cc1ccc(S(=O)(=O)n2cccc2CO)cc1 | 17.4% (inactive) | –
COc1cccc(C(=O)OCc2cc(=O)oc3c(C)c(C)ccc23)c1OC | 3.93% (inactive) | –
CCn1c(SCC(=O)Nc2ccc3c(c2)OCCO3)nc2c(c1=O)SC(C)C2 (stereo not given) | -28.5% (inactive) | –
COc1ccccc1CNC(=O)C1CCN(S(C)(=O)=O)CC1 | 8.41% (inactive) | –

Structure (SMILES) | activity change, negative = inhibition | Potency
COc1ccc(N2CCN(C(=O)CNC(=O)c3ccc(Br)o3)CC2)cc1 | -1.91% (inactive) | –
CCC(CC)c1nnc(NC(=O)C2=COCCO2)s1 | 29% (inactive) | –
Cc1ccc(S(=O)(=O)Cc2cc(-c3ccc(Cl)cc3)no2)cc1 | -33.3% [at 5.75 µM] (inactive) | –
CCOc1ccc(-c2nnc(-c3ccco3)o2)cc1 | -31.2% (inactive) | –
CC(C)n1ncc2c(C(=O)NCc3ccccc3CN(C)C)cc(C3CC3)nc21 | – | 11.7 µM (active)
COc1ccc(C)cc1NC(=O)NCCCCc1ccccc1 | – | 14.7 µM (active)
CC(=O)c1ccc(Oc2cc(C)nc(-n3nc(C)cc3C)n2)cc1 | – | 11.7 µM (active)
CC(=O)Nc1ccc(NC(=O)CCN2C(=O)C3CC=CCC3C2=O)cc1 (stereo not given) | -5.38% (inactive) | –
O=C(NNS(=O)(=O)c1ccc([N+](=O)[O-])cc1)C1CCCCC1 | 2.73% (inactive) | –
CC(=O)N[C@@H](C)C(=O)N1CCC(n2nccc2NC(=O)CCCc2ccccc2)CC1 | -2.41% (inactive) | –
Cc1nc2cc(-c3ccc(F)cc3)nn2c(N2CCOCC2)c1C | 73.4% (inactive) | –
NC(=O)c1cc(S(=O)(=O)NCCCc2ccco2)cs1 | -26.8% (inactive) | –
CCc1nc(Nc2ccc3nccnc3c2)c2oc3ccccc3c2n1 | – | 1.04 µM (active)
Cc1cc(C(=O)NC2CC(C)(C)Cc3c2cnn3-c2ccccc2)n[nH]1 (stereo not given) | -17% (inactive) | –
COc1cccc(NC(=O)C(=O)c2cn(CC(=O)N3CCOCC3)c3ccccc23)c1 | 63.7% (inactive) | –
CC(CC(=O)N1CCN(c2ccccc2)CC1)c1ccccc1 (stereo not given) | -0.834% (inactive) | –
Cc1ccc(-c2cc(C(=O)NC3CCN(Cc4ccccc4)CC3)c3ccccc3n2)cc1 | – | 13.1 µM (active)
COc1ccc(OCc2cc(C(=O)NCC3(C)COC3)no2)c(Cl)c1 | 36.9% (inactive) | –
O=C(NCC1CCCO1)c1ccc2ccccc2n1 (stereo not given) | 59.7% (inactive) | –
O=C(Nc1cccc(Cl)c1)c1cc(S(=O)(=O)N2CCCCC2)c[nH]1 | 19.9% (inactive) | –
CN(C)S(=O)(=O)c1ccc(N2CCCC2)c(C(=O)Nc2ccc(Br)cc2F)c1 | – | 5.22 µM (active)
CCOc1ccc(CN2CCN(Cc3ccc4cc(F)ccc4n3)CC2CCO)cc1 (stereo not given) | 7.78% (inactive) | –
Cc1ccc(OCC(=O)Nc2ccc(C(=O)O)cc2NC(=O)COc2ccc(C)c(C)c2)cc1C | 22.5% (inactive) | –
NC(=O)COc1ccc2c3c(c(=O)oc2c1)CCCCC3 | 25.1% (inactive) | –
O=C(CN1C(=O)c2cccc3cccc(c23)C1=O)N1CCCCC1 | -23.4% (inactive) | –
COc1ccc(-c2csc(NC(=O)CCCc3cccs3)n2)cc1 | 5.99% (inactive) | –
N=c1oc2ccccc2cc1C(=O)NCc1ccccc1 | 23.7% (inactive) | –

Structure (SMILES) | activity change, negative = inhibition | Potency
S=C(NCCc1ccccc1)N1CCn2cccc2C1c1ccncc1 (stereo not given) | – | 10.4 µM (active)
O=C(c1ccc2nc(N3CCOCC3)sc2c1)N1CCN(c2ccc(Cl)cc2)CC1 | 9.24% (inactive) | –
CCOc1ccc(NC(=O)COc2ccc(C(=O)N3CCC(C(N)=O)CC3)cc2OC)cc1 | 46.2% (inactive) | –
O=c1c2ccccc2nc(CSc2nnnn2-c2ccccc2)n1-c1ccccc1 | 21.2% (inactive) | –
c1ccc(C2CCC(N3CCC(N4CCCCC4)CC3)CC2)cc1 (stereo not given) | – | 10.4 µM (active)
O=C(Cn1nc(C(=O)O)c2ccccc2c1=O)Nc1ccc(F)cc1 | 29% (inactive) | –
Cc1ccc(C(C)C)c(OCCSc2nc3ccccc3n2CC(=O)O)c1 | -1.15% (inactive) | –
C[n+]1ccccc1C1CCCC/C1=N\Nc1ccc([N+](=O)[O-])cc1[N+](=O)[O-] (stereo not given) | – | 3.7 µM (active)
CNC(=O)COC(=O)c1cc(-c2ccc(OC)cc2)nc2ccccc12 | 67.7% (inactive) | –
CN(C)c1nccc(NCc2ccccc2)c1C#N | 12.3% (inactive) | –
Cn1c(-c2ccco2)nc2cc3ccccc3cc21 | 126% (inactive) | –
COc1ccc(-n2ncc3c2CC(C)(C)CC3NC(=O)CCc2c(C)nn(C)c2C)cc1 (stereo not given) | -1.16% (inactive) | –
Cc1nc2ccccn2c(=O)c1NC(=O)c1cccs1 | -6.71% (inactive) | –
Nc1c(C(=O)OCC(=O)Nc2ccc(OC(F)F)cc2)[nH]c(=O)[nH]c1=O | – | inactive
COc1ccc(C(CNC(=O)COc2ccccc2OC)N2CCCCC2)cc1 (stereo not given) | -3.54% (inactive) | –
c1cnc(N2CCN(c3ccc4ccccc4n3)CC2)nc1 | 161% (inactive) | –
CCn1nccc1C(=O)Nc1ccc(S(=O)(=O)NC23CC4CC(CC(C4)C2)C3)cc1 | – | 6.57 µM (active)
CCC(NC(=O)C1CCCC1)c1ccc(C)cc1 (stereo not given) | 5.68% (inactive) | –
COc1ccc(/C=C2\SC(=S)N(CCC(=O)Nc3cccc(C(=O)O)c3)C2=O)cc1OC | 42.2% (inactive) | –
O=C(CSCc1ccccc1)Nc1ccccc1 | 56.7% (inactive) | –
Cc1cccc(Cn2c(N3CCN(c4ccccc4)CC3)nc3c2c(=O)n(C)c(=O)n3C)c1 | -26.6% (inactive) | –
COc1ccc(S(=O)(=O)N(C)CC(=O)NCCCN2CCOCC2)cc1Cl | 21.6% (inactive) | –
COc1cc(/C=N/NC(=O)c2ccoc2C)ccc1OCCN1CCCCC1 | -9.35% (inactive) | –
CCc1ccc(-c2nn(-c3ccccc3C)cc2C(=O)N2CCN(C3CCS(=O)(=O)C3)CC2)cc1 (stereo not given) | -28% (inactive) | –
